“And” between values parts separate entries of the source, which are not always exact repeats. Equal values may be shown once. Inconclusive results are not listed. The source made the active and inactive calls. How the source made its calls, unless noted: active means hit-call score of the fitted dose curve at least 0.9, where 1 is the maximum; inactive means score below 0.9.
What was measured:
[1] = read-out: Interleukin 6 (IL6), IL6 (gene 3569); assay: BSK_BT_xIL6: BioMAP Diversity Plus: BT Assay for Interleukin 6 (IL6) Biomarker Activity (AID 2284228); settings: primary human B cells with PBMC
How it was run: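 Secreted IL-6 in the primary human B cell plus PBMC system, measured by Luminex at 24 h post-chemical, DMSO as baseline. Alamar Blue viability: 75,000 cells/well, chemical 1 h before SEB/TSST-1 (20 ng/mL each), 90 h, then 6 h dye.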

[2] = read-out: Interleukin 17A (IL17A), IL17A (gene 3605); assay: BSK_BT_xIL17A: BioMAP Diversity Plus: BT Assay for Interleukin 17A (IL17A) Biomarker Activity (AID 2284229); settings: primary human B cells with PBMC
How it was run: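 Luminex xMAP quantification of secreted IL-17A after 24 h chemical exposure of a primary human B cell/PBMC co-culture. Signal increases fitted relative to DMSO negative control.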

[3] = read-out: Tumor necrosis factor (Homo sapiens) (UniProt P01375); assay: BSK_BT_xTNFa: BioMAP Diversity Plus: BT Assay for Tumor necrosis factor alpha (TNF-alpha) Biomarker Activity (AID 2284230); settings: primary human B cells with PBMC
How it was run: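 Compounds were added to a B cell plus PBMC co-culture, and after 24 h secreted TNF-alpha was quantified with Luminex xMAP technology, with responses fitted upward from the DMSO control.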

[4] = read-out: Vascular cell adhesion molecule 1 (VCAM1), VCAM1 (gene 7412); assay: BSK_MyoF_VCAM1: BioMAP Diversity Plus: MyoF Assay for Vascular cell adhesion molecule 1 (VCAM1) Biomarker Activity (AID 2284231); settings: primary human lung fibroblasts
How it was run: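 ELISA readout of VCAM-1 on human lung fibroblast cultures 24 hours after dosing, analyzed for signal gain relative to DMSO. Overt cytotoxicity was checked by sulforhodamine B total-protein staining in parallel cultures.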

[5] = read-out: Collagen I, COL1A1 (gene 1277); assay: BSK_MyoF_CollagenI: BioMAP Diversity Plus: MyoF Assay for Collagen I Biomarker Activity (AID 2284238); settings: primary human lung fibroblasts
How it was run: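 Collagen I levels measured by ELISA on human lung fibroblast cultures 24 h post-dosing, with curve fitting in the positive direction relative to DMSO; SRB staining of parallel wells marked cytotoxicity.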

[6] = read-out: Collagen III, COL3A1 (gene 1281); assay: BSK_MyoF_CollagenIII: BioMAP Diversity Plus: MyoF Assay for Collagen III Biomarker Activity (AID 2284239); settings: primary human lung fibroblasts
How it was run: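 Collagen III biomarker quantified by ELISA in human lung fibroblast cultures 24 h after dosing. Activity fitted in the positive direction against DMSO as baseline.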

[7] = read-out: Interleukin 17F (IL17F), IL17F (gene 112744); assay: BSK_BT_xIL17F: BioMAP Diversity Plus: BT Assay for Interleukin 17F (IL17F) Biomarker Activity (AID 2284243); settings: primary human B cells with PBMC
How it was run: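 Human B cells co-cultured with PBMC; secreted IL-17F quantified by LumineX xMAP 24 hours after chemical dosing. Activity fitted in the positive direction against DMSO negative control as baseline.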

[8] = read-out: Actin alpha 1 (ACTA1), ACTA1 (gene 58); assay: BSK_MyoF_ACTA1: BioMAP Diversity Plus: MyoF Assay for Actin alpha 1 (ACTA1) Biomarker Activity (AID 2284244); settings: primary human lung fibroblasts
How it was run: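 Measured by ELISA: alpha-smooth muscle actin in human primary lung fibroblasts 24 h after dosing, with DMSO as baseline and upward signal change as the fitted direction.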

[9] = read-out: Interleukin 2 (IL2), IL2 (gene 3558); assay: BSK_BT_xIL2: BioMAP Diversity Plus: BT Assay for Interleukin 2 (IL2) Biomarker Activity (AID 2284245); settings: primary human B cells with PBMC
How it was run: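 Secreted interleukin-2 from human B cell/PBMC co-cultures, measured 24 h post-dosing by Luminex multiplex immunoassay. Upward-direction curve fitting against DMSO baseline.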

[10] = read-out: Basic fibroblast growth factor (bFGF), FGF2 (gene 2247); assay: BSK_MyoF_bFGF: BioMAP Diversity Plus: MyoF Assay for Basic fibroblast growth factor (bFGF) Biomarker Activity (AID 2284246); settings: primary human lung fibroblasts
How it was run: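 In this multiplexed cell system, lung fibroblasts (human primary) receive test chemical for 24 h before ELISA detection of bFGF; DMSO defines baseline and the analysis direction is positive.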

[11] = read-out: Collagen IV, COL4A1 (gene 1282); assay: BSK_MyoF_CollagenIV: BioMAP Diversity Plus: MyoF Assay for Collagen IV Biomarker Activity (AID 2284247); settings: primary human lung fibroblasts
How it was run: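 Activity is scored as a signal increase over DMSO in an ELISA for Collagen IV, measured on human lung fibroblasts at 24 h after chemical treatment. Cytotoxicity is checked in parallel cultures by sulforhodamine B total-protein staining.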

[12] = CCTE_Mundy_HCI_hNP1_Casp3_7: CCTE's Caspase-Glo 3/7 Assay in human neuroprogenitor cells for Apoptosis, Mundy Lab (AID 2284240)
How it was run: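 Luminescent caspase-3/7 readout, 26.5 h post-dose, in human neural progenitor cells from WA09 embryonic stem cells. Cells grew 40–44 h at 37 °C, 5% CO2 before chemical addition. Activity analysed as signal increase over DMSO baseline.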

[13] = CCTE_Mundy_HCI_hNP1_CellTiter: CCTE's Cell Titer-Glo 2 Assay in human neuroprogenitor cells for Viability, Mundy Lab (AID 2284241; active means hit-call score of the fitted dose curve at least 0.9, where 1 is the maximum)
How it was run: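 Viability read as luminescent ATP content (CellTiter-Glo, 30 min room temperature) twenty-four hours after dosing, relative to DMSO. Cells: WA09-derived hNP1 neuroprogenitors on poly-L-ornithine/laminin, plated 40 to 44 hours before chemical.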

Measured: AC50

Sequence of Tumor necrosis factor (Homo sapiens) (P01375 whole entry, looked up): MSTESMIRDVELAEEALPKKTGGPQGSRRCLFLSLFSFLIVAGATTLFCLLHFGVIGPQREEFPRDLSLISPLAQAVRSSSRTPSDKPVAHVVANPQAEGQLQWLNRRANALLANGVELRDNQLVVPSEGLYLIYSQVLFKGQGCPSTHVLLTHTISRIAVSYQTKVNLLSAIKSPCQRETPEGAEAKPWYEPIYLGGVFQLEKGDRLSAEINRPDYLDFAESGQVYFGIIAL

Nc1ncc([N+](=O)[O-])s1
not listed: [12] | [13]
inactive: all other assays above

CCOP(=S)(OCC)SCCS(=O)(=O)CC
active: [9] 23.9 µM
not listed: [12] | [13]
inactive: all other assays above

O=C(O)C(F)(F)C(F)(F)C(F)(F)C(F)(F)C(F)(F)C(F)(F)F
inactive: all assays above

COc1cc(OC)nc(NC(=O)NS(=O)(=O)c2ncccc2C(=O)N(C)C)n1
not listed: [12] | [13]
inactive: all other assays above

Oc1c(I)cc(I)cc1I
active: [4] 8.17 µM | [5] 9.61 µM | [6] 3.97 µM | [8] 20 µM | [11] 4.34 µM
not listed: [12] | [13]
inactive: all other assays above

O=[N+]([O-])c1ccc2c3c(cccc13)CC2
active: [1] 20 µM
not listed: [12] | [13]
inactive: all other assays above

O=C(O)C(F)(F)C(F)(F)C(F)(F)C(F)(F)C(F)(F)C(F)(F)C(F)(F)C(F)(F)C(F)(F)C(F)(F)F
inactive: [1] | [2] | [3] | [7] | [9]
active: [4] 4.85 µM and 4.92 µM | [5] 2.19 µM and 2.25 µM | [6] 2.59 µM and 2.58 µM | [8] 2.74 µM and 2.55 µM | [10] 5.14 µM and 6.09 µM | [11] 816 nM and 843 nM

Nc1ccc(-c2ccc(N)c(Cl)c2)cc1Cl
active: [2] 12.8 µM | [3] 20 µM | [4] 20 µM | [5] 13.7 µM | [6] 3.17 µM | [7] 20 µM | [9] 32.4 µM
inactive: [1] | [8] | [10] | [11]

CCOC(=O)/C=C(C)/C=C/C[C@@H](C)CCCC(C)C
active: [1] 20.8 µM | [2] 20 µM | [3] 30.6 µM | [4] 29.2 µM | [5] 32.5 µM | [6] 30.6 µM | [7] 25.6 µM | [8] 29.6 µM | [9] 20 µM | [10] 32.5 µM | [11] 7.11 µM

O=S(=O)(c1ccc(Cl)cc1)c1ccc(Cl)cc1
not listed: [12] | [13]
inactive: all other assays above

O=C(OC1CCCCC1)c1ccccc1C(=O)OC1CCCCC1
inactive: [10] | [11]
active: [1] 28.3 µM | [2] 20.9 µM | [3] 32.1 µM | [4] 20.9 µM | [5] 13 µM | [6] 16.6 µM | [7] 30.8 µM | [8] 12.5 µM | [9] 30.9 µM

CCOP(=S)(OCC)Oc1ccc(S(C)=O)cc1 (stereo unspecified)
not listed: [12] | [13]
inactive: all other assays above

O=C(O)CCC(F)(C(F)(F)F)C(F)(F)F
not listed: [12] | [13]
inactive: all other assays above

COP(=S)(OC)Oc1ccc(S(=O)(=O)N(C)C)cc1
not listed: [12] | [13]
inactive: all other assays above

CCCCC(CC)CO[N+](=O)[O-] (stereo unspecified)
not listed: [12] | [13]
inactive: all other assays above

BrCCBr
not listed: [12] | [13]
inactive: all other assays above

OCc1ccco1
active: [7] 9.51 µM
not listed: [12] | [13]
inactive: all other assays above

ClC1=C(Cl)[C@]2(Cl)[C@H]3[C@H]([C@H]4C=C[C@H]3C4)[C@@]1(Cl)C2(Cl)Cl
inactive: [5] | [9] | [10] | [11]
active: [1] 20 µM | [2] 24.4 µM | [3] 33.1 µM | [4] 3.97 µM | [6] 5.43 µM | [7] 27 µM | [8] 8.66 µM

CC1(C)Cc2cccc(O)c2O1
not listed: [12] | [13]
inactive: all other assays above
